The source made the active and inactive calls.

In test [1] the test system is PRMT1 (protein arginine N-methyltransferase 1). Description: PRMT1 binders on small-molecule microarrays, primary screen, biochemical, small-molecule microarray, 635 nm fluorescence (AID 1088).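 Further: binding of Prmt1 protein to compounds spotted on small-molecule microarray slides.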 The following applies: small-molecule microarray binding, higher = more signal.
Test [2] can be described thus: yeast growth modulation, basal conditions, primary screen, YJM789 clinical isolate, OD600, 24 h (AID 1089).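 Further: growth of clinical yeast isolate S. cerevisiae YJM 789 seeded 1000 cells per well; test concentration not given here.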 The following applies: S. cerevisiae YJM789 growth, higher = more signal, called active from +8 up or from −8 down.
A short description of test [3]: fission yeast growth modulation, primary screen, strain 972, OD600, 24 h, no modulator (AID 1090).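 Further: basal condition with compound alone and no growth modifier present; test concentration not given here.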 The following applies: S. pombe 972 growth, higher = more signal, called active from +8 up or from −8 down.
Test [4] can be described thus: S. cerevisiae growth modulation with rapamycin, primary screen, strain BY4716, OD600, 96 h (AID 1091). Further: test concentration not given here. The following applies: higher = more signal, called active from +8 up or from −8 down.
The target of test [5] is Torsin-1A-interacting protein 2 (Homo sapiens) (UniProt Q8NFQ8). Description: LULL1 binders on small-molecule microarray, primary screen, cell lysate, human LULL1 lysate, 635/667 nm fluorescence (AID 1092).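 Further: probe is lysate of COS7 cells overexpressing human LULL1; score merges per-feature 667 nm fluorescence with signal-to-noise.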 The following applies: hLULL1 lysate binding, 635 nm fluorescence, higher = more signal.
Torsin-1A-interacting protein 2 (Homo sapiens), sequence (Q8NFQ8 whole entry, looked up): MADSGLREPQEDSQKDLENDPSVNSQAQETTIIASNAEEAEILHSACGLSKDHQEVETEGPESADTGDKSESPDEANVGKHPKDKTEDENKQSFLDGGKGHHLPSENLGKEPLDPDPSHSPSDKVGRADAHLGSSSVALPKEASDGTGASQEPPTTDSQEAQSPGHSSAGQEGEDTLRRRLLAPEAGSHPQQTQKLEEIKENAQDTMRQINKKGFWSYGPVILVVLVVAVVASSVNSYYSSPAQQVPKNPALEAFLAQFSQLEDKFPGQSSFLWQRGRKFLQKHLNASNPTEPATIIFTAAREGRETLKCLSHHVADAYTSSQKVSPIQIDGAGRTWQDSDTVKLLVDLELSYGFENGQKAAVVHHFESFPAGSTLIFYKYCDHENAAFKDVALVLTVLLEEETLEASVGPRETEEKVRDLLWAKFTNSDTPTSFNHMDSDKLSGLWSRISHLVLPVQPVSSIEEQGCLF
A short description of test [6]: E. coli growth modulation, two-sided OD650, primary screen, E. coli filamentation project, strain DRC41, 24 h (AID 1093).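 Further: MC1000 strain lacking acrAB efflux and sulA so SOS filamentation is blocked; test concentration not given here.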 The following applies: OD650, 24 h, higher = more signal, called active from +8 up or from −8 down.
The nature of test [7]: small-molecule microarray binders of probe aLefty2, primary screen, biochemical, biotinylated probe, 635/667 nm fluorescence (AID 1094).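 Further: score merges spot fluorescence near 667 nm with spot signal-to-noise ratio.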 The following applies: higher = more signal.
Test [8] relates to Noggin (protein binding on small-molecule microarray). Description: Noggin binders on small-molecule microarray, primary screen, biochemical, 635/667 nm fluorescence (AID 1095).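 Further: score merges 667 nm feature fluorescence with signal to noise over triplicate slides.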 The following applies: 635 nm fluorescence, higher = more signal.
In test [9] the target is Neurogenic locus notch homolog protein 3 (Homo sapiens) (UniProt Q9UM47). Description: NOTCH3 binders on small-molecule microarray, primary screen, biochemical, 635/667 nm fluorescence (AID 1096). The following applies: NOTCH3 binding, 635 nm fluorescence, higher = more signal.
Neurogenic locus notch homolog protein 3 (Homo sapiens), sequence (Q9UM47 whole entry, looked up): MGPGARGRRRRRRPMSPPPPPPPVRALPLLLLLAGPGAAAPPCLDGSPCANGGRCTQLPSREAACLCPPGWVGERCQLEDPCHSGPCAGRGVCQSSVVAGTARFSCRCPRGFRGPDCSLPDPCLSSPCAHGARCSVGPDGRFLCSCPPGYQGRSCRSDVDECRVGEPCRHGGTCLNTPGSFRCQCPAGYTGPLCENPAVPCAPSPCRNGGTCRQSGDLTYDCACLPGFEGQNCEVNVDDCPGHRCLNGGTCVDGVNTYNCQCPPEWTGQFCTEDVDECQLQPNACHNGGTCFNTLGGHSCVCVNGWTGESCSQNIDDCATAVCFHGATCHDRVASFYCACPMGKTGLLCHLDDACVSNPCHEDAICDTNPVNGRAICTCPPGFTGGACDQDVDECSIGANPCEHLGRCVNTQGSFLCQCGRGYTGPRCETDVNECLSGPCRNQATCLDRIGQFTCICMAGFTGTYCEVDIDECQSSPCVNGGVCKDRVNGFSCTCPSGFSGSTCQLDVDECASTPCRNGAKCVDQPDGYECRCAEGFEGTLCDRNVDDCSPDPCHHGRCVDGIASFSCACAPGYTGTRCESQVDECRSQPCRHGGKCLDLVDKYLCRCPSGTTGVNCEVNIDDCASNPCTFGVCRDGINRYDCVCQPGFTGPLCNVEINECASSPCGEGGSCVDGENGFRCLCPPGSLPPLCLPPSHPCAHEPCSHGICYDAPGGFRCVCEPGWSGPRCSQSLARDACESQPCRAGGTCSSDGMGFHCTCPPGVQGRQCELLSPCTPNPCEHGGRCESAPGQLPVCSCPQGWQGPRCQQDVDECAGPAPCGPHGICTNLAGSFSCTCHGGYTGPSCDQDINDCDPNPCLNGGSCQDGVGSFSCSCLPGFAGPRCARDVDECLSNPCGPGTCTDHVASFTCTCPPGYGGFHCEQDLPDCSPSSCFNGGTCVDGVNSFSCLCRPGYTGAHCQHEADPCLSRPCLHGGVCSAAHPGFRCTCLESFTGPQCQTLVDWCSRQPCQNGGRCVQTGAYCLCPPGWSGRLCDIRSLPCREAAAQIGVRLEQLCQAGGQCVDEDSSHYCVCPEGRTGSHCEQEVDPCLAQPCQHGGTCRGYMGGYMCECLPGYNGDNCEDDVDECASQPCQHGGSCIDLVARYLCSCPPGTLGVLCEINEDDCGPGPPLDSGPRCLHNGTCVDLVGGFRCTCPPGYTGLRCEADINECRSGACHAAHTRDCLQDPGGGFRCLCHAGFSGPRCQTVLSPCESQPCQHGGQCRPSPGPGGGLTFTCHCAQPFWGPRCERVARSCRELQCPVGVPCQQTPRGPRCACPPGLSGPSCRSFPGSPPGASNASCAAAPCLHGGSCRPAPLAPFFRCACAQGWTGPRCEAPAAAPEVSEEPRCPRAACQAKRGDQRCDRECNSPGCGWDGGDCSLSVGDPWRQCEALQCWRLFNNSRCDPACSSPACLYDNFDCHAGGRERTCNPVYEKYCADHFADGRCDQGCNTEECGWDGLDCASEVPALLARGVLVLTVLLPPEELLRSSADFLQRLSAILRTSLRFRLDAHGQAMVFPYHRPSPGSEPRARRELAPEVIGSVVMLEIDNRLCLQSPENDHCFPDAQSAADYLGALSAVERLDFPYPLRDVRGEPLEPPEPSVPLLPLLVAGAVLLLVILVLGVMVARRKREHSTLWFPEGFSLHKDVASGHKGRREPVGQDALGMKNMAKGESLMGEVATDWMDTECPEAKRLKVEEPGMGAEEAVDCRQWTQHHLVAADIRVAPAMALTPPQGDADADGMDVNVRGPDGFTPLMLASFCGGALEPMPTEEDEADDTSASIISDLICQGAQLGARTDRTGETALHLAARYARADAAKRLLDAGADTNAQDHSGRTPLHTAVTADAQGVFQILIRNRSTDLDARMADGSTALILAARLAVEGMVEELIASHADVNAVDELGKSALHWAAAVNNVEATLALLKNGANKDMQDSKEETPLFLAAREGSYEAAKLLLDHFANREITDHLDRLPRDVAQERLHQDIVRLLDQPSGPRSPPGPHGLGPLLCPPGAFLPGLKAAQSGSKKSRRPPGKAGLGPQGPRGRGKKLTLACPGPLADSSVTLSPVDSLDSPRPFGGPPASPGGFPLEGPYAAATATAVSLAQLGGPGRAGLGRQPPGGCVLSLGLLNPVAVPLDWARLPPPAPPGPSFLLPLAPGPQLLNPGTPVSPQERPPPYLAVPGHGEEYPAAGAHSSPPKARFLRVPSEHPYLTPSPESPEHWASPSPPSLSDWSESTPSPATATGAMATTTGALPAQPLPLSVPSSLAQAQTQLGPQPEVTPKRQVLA
Test [10] in a line: small-molecule microarray binders of probe aEGFR, primary screen, biochemical, biotinylated probe, 635/667 nm fluorescence (AID 1097).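 Further: probe is a biotinylated anti-EGFR antibody binding compounds printed on slides; score combines fluorescence near 667 nm and signal to noise of each spot.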 The following applies: higher = more signal.

`C=C(/C(=C/C[C@H](OC(=O)c1ccncc1)c1ccccc1OCCO)c1cnc2ccccc2c1)C(C)C`: the composite z-score in test [1] was 1.54; in [5], 2.27; in [7] it was -0.0632; in [8], 1.13; in test [9], 1.02; in [10], -0.0828. For the same molecule, the z-score in test [2] is -2.36 (inactive); in test [3] it was -0.555 (inactive); in test [4], 2.22 (inactive); in test [6], -0.0584 (inactive).
With `C=C(/C(=C/C[C@@H](OC(C)=O)c1ccc(OCCO)cc1)c1cc(C(=O)OC)ccc1OC)C(C)C`, the composite z-score in [1] was 0.629; in test [5], 1.21; in test [7] it was -0.152; in test [8], 0.902; in test [9], 0.843; in test [10], -0.176. For the same molecule, the z-score was -0.265 (inactive) in test [2], 0.272 (inactive) in test [3], -1.5 (inactive) in test [4] and -0.268 (inactive) in [6].
With `COCCCNC(=O)[C@@]1(c2ccc([N+](=O)[O-])cc2)CC(=O)N(CC23CC4CC(CC(C4)C2)C3)[C@@H]1c1ccc(CO)cc1I`, the composite z-score was 1.3 in [1]; 1.75 in test [5]; 0.0283 in test [7]; 0.26 in test [8]; 0.341 in test [9]; -0.183 in test [10]. Further, the z-score in test [2] is 1.01 (inactive); in [3], 1.08 (inactive); in [4], 4.92 (inactive); in test [6], -0.254 (inactive).
For `C=CCNC(=O)[C@H]1[C@@H]2C(=O)O[C@@H](c3ccccc3)[C@@H](c3ccccc3)N2[C@@H](c2ccc(O)cc2)[C@]12C(=O)N(C(=O)OCCOC)c1ccc(C#CCC(C(=O)OC)C(=O)OC)cc12`, the composite z-score in test [1] is 1.56; in test [5], 2.11; in test [7] it was -0.0229; in [8], 1.2; in test [9] it was 1.11; in [10] it was 0.0551. The z-score was 0.106 (inactive) in [2], 1.57 (inactive) in [3], 5.5 (inactive) in [4] and 0.301 (inactive) in test [6].
Consider `O=C1OCCC=C[C@H]2OC34C=CCN(c5ccc(Cl)cc5)C(=O)[C@H]3N(CCCCCCO)C(=O)[C@@H]4C12` (stereo not given in full), for which the composite z-score in test [1] was 0.117; in test [5], 0.455; in [7] it was -0.139; in test [8] it was -0.979; in test [9], -0.379; in test [10] it was -0.191. Further, the z-score in [2] was 0.115 (inactive); in [3], -1.1 (inactive); in test [4], -0.337 (inactive); in [6] it was 1.78 (inactive).
For the molecule `CCOC(=O)C=Cc1ccccc1O`, the composite z-score in test [1] was 0.697; in test [5] it was 1.44; in test [7] it was -0.0432; in test [8], -0.0491; in test [9], 0.947; in [10], 0.0594. Besides, the z-score in test [2] is -23.9 (active); in test [3], -9.67 (active); in test [4], -1.89 (inactive); in test [6], 0.354 (inactive).
Regarding `COCCCNC(=O)[C@@H]1c2ccccc2C(=O)N(C2Cc3ccccc3C2)[C@H]1c1ccc(CO)cc1`, the composite z-score in [1] was 1.17; in [5], 1.74; in test [7], -0.0237; in [8], 0.163; in test [9], -0.0847; in test [10], -0.0549. Moreover, the z-score in test [2] is 0.0011 (inactive); in test [3], -0.471 (inactive); in test [4], -0.559 (inactive); in test [6] it was 0.935 (inactive).
Turning to `COc1ccc(C(=O)Nc2cccc(CN3C(=O)[C@]4(O[C@H](CCn5cc([C@H](O)c6ccccc6)nn5)[C@@H]([Si](C)(C)c5ccc(OC)cc5)[C@@H]4C)c4ccccc43)c2)cc1`, the composite z-score in [1] is 0.682; in test [5] it was 1.38; in test [7], -0.0674; in test [8], 0.383; in [9], 0.889; in test [10] it was -0.128. Besides, the z-score in [2] is -0.228 (inactive); in test [3] it was -1.99 (inactive); in test [4], 0.678 (inactive); in test [6], 1.48 (inactive).
As for `COC(=O)[C@@]1(Cc2ccc(F)cc2)[C@H]2c3cc(C(=O)N4CCCC4)n(C)c3C[C@H]2CN1C(=O)c1ccccc1`, the composite z-score in test [1] is 0.579; in test [5], 3.25; in test [7], 0.744; in [8] it was -0.662; in test [9], 0.405; in test [10], -0.0259. Moreover, the z-score was -0.42 (inactive) in [2], 0.252 (inactive) in test [3], -0.658 (inactive) in test [4] and 0.508 (inactive) in test [6].
As for `COC(=O)[C@@]1(Cc2ccccc2)[C@H]2c3cc(C(=O)N4CCCC4)n(CCSCCO)c3C[C@H]2CN1C(=O)c1ccccc1`, the composite z-score in test [1] amounted to 0.465; in test [5], 3.67; in test [7] it was 0.788; in test [8], 0.511; in test [9], 0.899; in [10], 0.0971. In addition, the z-score is 0.118 (inactive) in test [2], 0.307 (inactive) in test [3], -0.0727 (inactive) in [4] and -1 (inactive) in [6].
For the molecule `CC(=O)NCCCC[C@@H]1NC(=O)[C@H]2C[C@@H](C(=O)NCCCCCNC(=O)CS)[C@@H](c3cccc(OCCO)c3)N2C1=O`, the composite z-score in [1] is 0.896; in [5] it was 3.18; in [7], -0.184; in [8], 0.52; in test [9], 0.059; in [10], -0.104. The z-score in [2] was 0.778 (inactive); in test [3], 0.0625 (inactive); in test [4], 0.0709 (inactive); in [6], -0.418 (inactive).
Turning to `CC(C)C(=C=CC[C@H](O)c1cccc(OCCO)c1)CCO`, the composite z-score was 0.801 in test [1]; 0.228 in [5]; -0.285 in test [7]; 0.683 in test [8]; 0.234 in test [9]; -0.165 in test [10]. Besides, the z-score was -1.16 (inactive) in test [2], -0.538 (inactive) in test [3], -1.42 (inactive) in test [4] and 0.537 (inactive) in [6].
For `C=C(C(=O)CC[C@@H](OC(=O)c1ccccc1-c1ccccc1C(=O)O)c1ccccc1OCCO)C(C)C`, the composite z-score is 1.55 in test [1]; 1.14 in test [5]; -0.0617 in test [7]; 1.36 in test [8]; 1.05 in test [9]; -0.112 in [10]. Besides, the z-score is -1.28 (inactive) in test [2], -0.832 (inactive) in [3], -1.88 (inactive) in [4] and 0.293 (inactive) in test [6].
Consider `C=C(/C(=C/C[C@@H](OC(C)=O)c1ccc(CO)o1)c1cc(C(=O)OC)ccc1OC)C(C)C`, for which the composite z-score in [1] was 0.864; in test [5], 1.86; in test [7], -0.0142; in test [8] it was 0.328; in [9], 0.213; in test [10] it was 0.358. Also, the z-score in test [2] was 1.06 (inactive); in [3] it was -0.245 (inactive); in [4], -0.0251 (inactive); in test [6], -0.0453 (inactive).
